Measured values published in the supplement of paper PMC10732440.
± gives the standard deviation of the averaged measurements.

Tested on: Caenorhabditis elegans N2 infected with Nematocida parisii ERTm1
Assay: progeny production relative to DMSO uninfected control; higher = more progeny despite microsporidia infection (inhibition of infection with low host toxicity)
Details: infection time 6 days
Procedure, shortened: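 Progeny production is reported as a percentage of spore-free vehicle wells and averaged across replicates. It was measured after bleach-synchronised wild-type C. elegans L1 larvae (100 per well) spent 6 days shaking at 21°C in K-medium with E. coli OP50, 15,000 N. parisii spores/μL and compound at 100 μM or 40 μM in 1% DMSO. Counting used Rose Bengal staining, flatbed scanning and WorMachine, and each compound and dose was tested three times.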

Compound `O=C(O)c1cc(-c2ccc(Br)cc2)nc2ccc(Cl)cc12` has a progeny production (40 µM) of 4.63 ± 0.086% and a progeny production (100 µM) of 11.3 ± 3.5%.

`Cc1ccc(S(=O)(=O)Nc2cccc3cccnc23)cc1` was tested, and the progeny production (40 µM) was 6.57 ± 3.6% and the progeny production (100 µM) was 7.42 ± 4.3%.

Work on `CC1CN(c2ncnc3c2c(-c2ccccc2)cn3-c2ccc(F)cc2)CC(C)O1` (stereo unspecified) yielded a progeny production (40 µM) of 4.39 ± 1.6% and a progeny production (100 µM) of 13.4 ± 13%.

`O=C(/C=C/n1cnc(-c2cc(C(F)(F)F)cc(C(F)(F)F)c2)n1)NNc1cnccn1` gave a progeny production (40 µM) of 7.43 ± 4% and a progeny production (100 µM) of 14.1 ± 2.6%.

`CC(=O)N1c2ccccc2NC2=C(C(=O)CC(C)(C)C2)C1c1ccc(OCc2ccccc2)cc1` (stereo unspecified) showed a progeny production (40 µM) of 4.92 ± 0.34% and a progeny production (100 µM) of 9.82 ± 5.5%.

`CCN(CC)CCn1c(=N)n(CC(O)COc2ccc(Cl)cc2Cl)c2ccccc21` (stereo unspecified) showed a progeny production (40 µM) of 7.02 ± 2.2% and a progeny production (100 µM) of 16.5 ± 20%.

`O=C(O)CSc1cc(NS(=O)(=O)c2cccc3cccnc23)c2ccccc2c1O` was tested, and the progeny production (40 µM) was 6.14 ± 2.5% and the progeny production (100 µM) was 14.5 ± 8.5%.

For `NC(=O)c1cnc2ccc(S(=O)(=O)c3ccccc3)cc2c1Nc1ccc(O)cc1`, the progeny production (40 µM) was 6.94 ± 3.1% and the progeny production (100 µM) was 17.7 ± 11%.

`CCCc1ccc(-c2cc3cn([C@H]4C[C@H](O)[C@@H](CO)O4)c(=O)nc3o2)cc1` was tested, and the progeny production (40 µM) was 3.62 ± 2.5% and the progeny production (100 µM) was 11 ± 5.5%.

`COc1ccc2c(c1OC)C(=O)OC2C1c2c(cc3c(c2OC)OCO3)CCN1C` (stereo unspecified) showed a progeny production (40 µM) of 5.88 ± 3.7% and a progeny production (100 µM) of 14.7 ± 9.2%.

Work on `CC(C)(C)NC(=O)[C@@H]1CN(Cc2cnc3occc3c2)CCN1C[C@@H](O)C[C@@H](Cc1ccccc1)C(=O)N[C@H]1c2ccccc2C[C@H]1O` yielded a progeny production (40 µM) of 8.87 ± 0.17% and a progeny production (100 µM) of 8.42 ± 0.9%.

For `[N-]=[N+]=N[C@H]1C[C@H](n2ccc(=O)[nH]c2=O)O[C@@H]1CO`, the progeny production (40 µM) was 4.8 ± 1.5% and the progeny production (100 µM) was 11.5 ± 5.3%.

`O=C(NCc1cccc2ccccc12)c1cccs1` gave a progeny production (40 µM) of 3.62 ± 2.1% and a progeny production (100 µM) of 12.9 ± 10%.

`c1ccc(-c2nnc3c4ccccc4c(N4CCNCC4)nn23)cc1` gave a progeny production (40 µM) of 2.73 ± 0.97% and a progeny production (100 µM) of 15.6 ± 12%.

For `Cc1ccn2c(C(=O)NCc3ccccc3)c(C)nc2c1`, the progeny production (40 µM) was 9.26 ± 8.6% and the progeny production (100 µM) was 13.1 ± 10%.

With `Clc1cccc(-c2nnc(-c3ccccc3)o2)c1` the progeny production (40 µM) was 1.33 ± 1.1% and the progeny production (100 µM) was 4.24 ± 2.4%.

Work on `CCc1nc(N)nc(N)c1C#CC(C)c1cc(OC)cc(-c2ccncc2)c1` (stereo unspecified) yielded a progeny production (40 µM) of 5.28 ± 2.2% and a progeny production (100 µM) of 9.94 ± 7.4%.

For `Nc1nc(N)c2c(Sc3ccccc3)cccc2n1`, the progeny production (40 µM) was 3.69 ± 1.5% and the progeny production (100 µM) was 16.4 ± 12%.

`Fc1cccc(Cl)c1C1CC(c2ccc(Cl)cc2)Nc2nnnn21` (stereo unspecified) was tested, and the progeny production (40 µM) was 4.5 ± 4.2% and the progeny production (100 µM) was 7.47 ± 2.1%.

`O=C1[C@H](CC[C@H](O)c2ccc(F)cc2)[C@@H](c2ccc(O)cc2)N1c1ccc(F)cc1` gave a progeny production (40 µM) of 6.94 ± 2.7% and a progeny production (100 µM) of 21 ± 14%.

`CC(C)(C)c1cccc(-c2nc3cc(C(=N)N)ccc3[nH]2)c1O` showed a progeny production (40 µM) of 2.13 ± 0.25% and a progeny production (100 µM) of 20.4 ± 23%.

`C[C@@H](NC(=O)c1cccc(-c2cnc(-c3cc4ccccc4cn3)[nH]2)c1)c1ccc(F)cc1` was tested, and the progeny production (40 µM) was 5.74 ± 3.9% and the progeny production (100 µM) was 8.24 ± 5.7%.

Compound `CC(C)N(c1cc(-c2ccccc2)sc1C(=O)O)C(=O)[C@H]1CC[C@H](C)CC1` has a progeny production (40 µM) of 4.15 ± 1.8% and a progeny production (100 µM) of 12.2 ± 7.8%.

Compound `O=c1ccc2ncc(=O)n3c2n1CC3CN1CCC(NCc2cc3c(cn2)OCCC3)CC1` (stereo unspecified) has a progeny production (40 µM) of 2.13 ± 0.25% and a progeny production (100 µM) of 18.2 ± 18%.

With `Cc1cc(O)c2c(c1)C(=O)c1c(I)c(O)c(I)c(O)c1C2=O` the progeny production (40 µM) was 8.9 ± 5.8% and the progeny production (100 µM) was 25.1 ± 5.2%.

`N=C(N)NCCCCC(=O)Nc1cc(C(F)(F)F)cc(NC(=O)c2cc(C(=O)Nc3cc(C(F)(F)F)cc(NC(=O)CCCCNC(=N)N)c3O[C@@H]3CCNC3)ncn2)c1O[C@@H]1CCNC1` showed a progeny production (40 µM) of 7.1 ± 7.2% and a progeny production (100 µM) of 3.98 ± 2.8%.

With `Oc1ccc(NCc2ccccc2OCc2ccccc2)cc1` the progeny production (40 µM) was 5.72 ± 3.1% and the progeny production (100 µM) was 8.25 ± 6.3%.

For `Clc1ccc(Cn2c(CN3CCCC3)nc3ccccc32)cc1`, the progeny production (40 µM) was 3.41 ± 1.9% and the progeny production (100 µM) was 6.88 ± 1.8%.

`COC1CC2CCC(C)C(O)(O2)C(=O)C(=O)N2CCCCC2C(=O)OC(C(C)CC2CCC(OCCO)C(OC)C2)CC(=O)C(C)/C=C(\C)C(O)C(OC)C(=O)C(C)CC(C)/C=C/C=C/C=C/1C` (stereo unspecified) showed a progeny production (40 µM) of 5.45 ± 2.7% and a progeny production (100 µM) of 9.56 ± 2.5%.

`CCCCSc1nc(N)c2[nH]c(=O)c(=O)n(Cc3ccccc3)c2n1` was tested, and the progeny production (40 µM) was 4.52 ± 1.9% and the progeny production (100 µM) was 20.2 ± 11%.

`NC(=O)c1ccc(I)c([N+](=O)[O-])c1` was tested, and the progeny production (40 µM) was 1.54 ± 0.63% and the progeny production (100 µM) was 10 ± 2.6%.

`Nc1nc(C(F)(F)F)cc2c1[nH]c(=O)n2Cc1ccccc1` showed a progeny production (40 µM) of 2.69 ± 0.61% and a progeny production (100 µM) of 17.2 ± 1.5%.

`O=C(O)c1cc(-c2ccccc2)nc2ccccc12` gave a progeny production (40 µM) of 6.15 ± 0.79% and a progeny production (100 µM) of 6.83 ± 4.5%.

`Nc1nc2c(ncn2/C=C2/CC2(CO)CO)c(=O)[nH]1` gave a progeny production (40 µM) of 3.83 ± 2.6% and a progeny production (100 µM) of 11.8 ± 3.7%.

Work on `COc1ccc(CNC(=O)C(NS(=O)(=O)c2ccc3nc(C)sc3c2)C(C)C)cc1` (stereo unspecified) yielded a progeny production (40 µM) of 4.14 ± 1.6% and a progeny production (100 µM) of 6.87 ± 4%.

Work on `CCOCc1nc2c(N)nc3ccccc3c2n1CC(C)(C)O` yielded a progeny production (40 µM) of 3.75 ± 1.7% and a progeny production (100 µM) of 14.8 ± 5.8%.

Compound `CC(C)Cn1c(=O)n(C)c(=O)c2c(-c3cncn3C)n(Cc3cccc4ccccc34)nc21` has a progeny production (40 µM) of 4.44 ± 2.9% and a progeny production (100 µM) of 6.12 ± 1.8%.

Work on `CC(C)(C)c1ccc(C(Cn2cccc(C(F)(F)F)c2=O)NC2Cc3ccccc3C2)cc1` (stereo unspecified) yielded a progeny production (40 µM) of 1.91 ± 1.3% and a progeny production (100 µM) of 13.4 ± 9.4%.
